Reference: PubChem BioAssay (NCATS)
Results filed as inconclusive are left out. Values without a mark were called inactive. The call rests on the fitted dose curve; in most records, active means well fitted inhibition curve with a large enough effect; inconclusive means small, poorly fitted or top-dose-only effect; inactive means flat fitted curve, though single readings scatter.

Target: Calcium and integrin-binding protein 1 (Homo sapiens) (UniProt Q99828)
Assay: Primary qHTS for Identification of Calcium Integrin Binding Protein 1 (CIB1) Competitor (AID 1508620);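 further: GST tagged CIB1 binding a fluorescein labelled alphaIIb integrin peptide tracer; top concentration of the series differs between compounds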
Settings: CIB1-GST / FITC-alphaIIb peptide fluorescence polarization; series mostly up to 114 µM; activity change, negative = inhibition: at the top concentration
Procedure, shortened: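 CIB1-GST (1 uM final) and compound incubated 15 min at room temperature before adding FITC-alphaIIb peptide tracer (100 nM final). Competition for binding read by fluorescence polarization (ex 480, em 540) after another 15 min at room temperature.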
On the % scale 0 is the no-effect control and ±100 the full control effect.

Calcium and integrin-binding protein 1 (Homo sapiens), sequence (Q99828 whole entry, looked up): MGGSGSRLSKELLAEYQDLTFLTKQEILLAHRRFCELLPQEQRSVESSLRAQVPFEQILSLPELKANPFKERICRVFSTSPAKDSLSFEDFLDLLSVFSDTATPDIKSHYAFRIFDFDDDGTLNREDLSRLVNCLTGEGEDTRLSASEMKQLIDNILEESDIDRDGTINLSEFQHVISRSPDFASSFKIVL

| Structure (SMILES) | activity change, negative = inhibition |
| --- | --- |
| O=C(Oc1cccnc1)c1cccs1 | 7.7% |
| O=C(Nc1ccc(-c2ccccc2)nc1)c1cccs1 | 2.18% |
| CNc1cccc(S(=O)(=O)N2CCCN(S(=O)(=O)c3ccc4c(c3)OCCO4)CC2)c1 | -6.83% |
| CCOC(=O)C1CCN(C(=O)C2(NC(=O)Nc3ccccc3Cl)CCCCC2)CC1 | 1.89% |
| Oc1ccc(/C=C/c2ccccc2)c2cccnc12 | -12.1% |
| O=C(Nc1cncnc1)c1cccs1 | 4.6% |
| Cc1ccnc(NC(=S)N2CCN(c3cc(Cl)cc(Cl)c3)CC2)c1 | -6.87% |
| Cc1cc2c(s1)c1cnn(Cc3ccc(S(C)(=O)=O)cc3)c(=O)c1n2C | 6.19% |
| COc1ccc(C2Nc3ccccc3C(=O)N2Cc2ccccn2)cc1COc1c(C)cccc1C (stereo not drawn) | -3.34% |
| COc1cccc(NC(=S)N2CCN(c3cccc(Cl)c3Cl)CC2)n1 | 9.58% |
| N#Cc1nc(Nc2cc(F)cc(Cl)c2)nc(NC2CCCC2)n1 | 5.14% |
| Cc1cc(C)nc(NC(=S)N2CCN(c3ccc4ccccc4c3)CC2)c1 | -13.3% |
| O=C(CCc1ccccc1)Nc1cccc([S+](=O)([O-])Nc2ccccc2F)c1 | 0.363% |
| NC(=O)C1CCN(c2ncc(-c3ccc4c(c3)OC(F)(F)O4)s2)CC1 | 2.55% |
| O=C(CCc1ccccc1)Nc1ncnc2c1C(c1ccccc1)c1c(ccc3ccccc13)O2 (stereo not drawn) | 0.23% |
| Cc1cc(-c2nnc3n2CCC3)c(C)n1-c1ccccc1 | 5.46% |
| O=S(=O)(c1ccc2c(c1)OCCO2)N1CCN(S(=O)(=O)c2ccco2)CC1 | 0.0515% |
| O=C(O)c1ccc2c(c1)C(=O)N([C@H](Cc1ccc(Cl)cc1)C(=O)O)C2=O | -0.712% |
